In PubChem BioAssay:
Active and inactive are the calls of the source.

Columns and labels:
[1] = binders of probe aFSTL3 on microarray, primary screen, stem cell growth factor project, biochemical, small-molecule microarray, fluorescence 635/667 (AID 1064); conditions: higher = more signal;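 further: measures binding of the biotinylated anti-FSTL3 antibody to printed compounds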
[2] = binders from COS7 lysate, DM2A8 probe, primary screen, torsin A project, cell lysate, small-molecule microarray, fluorescence 635/667 (AID 1065); conditions: higher = more signal, COS7 lysate expressing mutant human TOR1A
[3] = binders of probe aFGF2 on microarray, primary screen, stem cell growth factor project, biochemical, small-molecule microarray, fluorescence 635/667 (AID 1067); conditions: higher = more signal;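 further: measures binding of biotinylated aFGF2 protein to printed compounds on slides; z-score merges feature fluorescence and signal-to-noise across triplicate slides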
[4] = binders of probe aFGF10 on microarray, primary screen, stem cell growth factor project, biochemical, small-molecule microarray, fluorescence 635/667 (AID 1071); conditions: higher = more signal;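 further: score merges 667 nm spot intensity and signal to noise from triplicate slides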
[5] = target: Neurogenic locus notch homolog protein 2 (Homo sapiens) (UniProt Q04721); assay: Notch2 binders on small-molecule microarrays, primary screen, biochemical, small-molecule microarray, 635 nm fluorescence, stem cell growth factors (AID 1073); conditions: Notch2 binding, higher = more signal
[6] = target: Pro-neuregulin-1, membrane-bound isoform (Homo sapiens) (UniProt Q02297); assay: NRG1 binders on small-molecule microarrays, primary screen, psychiatric disease protein project, biochemical, small-molecule microarray, fluorescence 635/667 (AID 1075); conditions: NRG1 binding, 635 nm fluorescence, higher = more signal;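 further: score combines 667 nm spot fluorescence with signal to noise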
[7] = tested on: Neuregulin-1 EGF-like domain; assay: binders of neuregulin-1 EGF-like domain, primary screen, biochemical, small-molecule microarray, 635 nm fluorescence (AID 1081); conditions: small-molecule microarray binding, higher = more signal;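 further: binding of the protein to compounds printed on small-molecule microarray slides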
[8] = FRG1 promoter luciferase signal modulators, primary screen, FRG1 inhibition for FSHD, cell-based, C2C12 myotubes, firefly/Renilla luciferase, luminescence (AID 1084); conditions: higher = more signal, called active from +8 up or from −8 down
[9] = binders of probe aFST on microarray, primary screen, stem cell growth factor project, biochemical, small-molecule microarray, fluorescence 635/667 (AID 1086); conditions: higher = more signal;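 further: score merges 667 nm fluorescence with signal-to-noise of each printed compound spot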
[10] = binders of probe aHhip on microarray, primary screen, stem cell growth factor project, biochemical, small-molecule microarray, fluorescence 635/667 (AID 1087); conditions: higher = more signal;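 further: score merges spot fluorescence at 667nm with spot signal to noise ratio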
[11] = tested on: PRMT1 (protein arginine N-methyltransferase 1); assay: PRMT1 binders on small-molecule microarrays, primary screen, biochemical, small-molecule microarray, 635 nm fluorescence (AID 1088); conditions: small-molecule microarray binding, higher = more signal;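 further: binding of Prmt1 protein to compounds spotted on small-molecule microarray slides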
[12] = yeast growth modulation, basal conditions, primary screen, YJM789 clinical isolate, OD600, 24 h (AID 1089);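 further: growth of clinical yeast isolate S. cerevisiae YJM 789 seeded 1000 cells per well; test concentration not given here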; conditions: S. cerevisiae YJM789 growth, higher = more signal, called active from +8 up or from −8 down
[13] = fission yeast growth modulation, primary screen, strain 972, OD600, 24 h, no modulator (AID 1090);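 further: basal condition with compound alone and no growth modifier present; test concentration not given here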; conditions: S. pombe 972 growth, higher = more signal, called active from +8 up or from −8 down
[14] = S. cerevisiae growth modulation with rapamycin, primary screen, strain BY4716, OD600, 96 h (AID 1091); conditions: higher = more signal, called active from +8 up or from −8 down; further: test concentration not given here
[15] = target: Torsin-1A-interacting protein 2 (Homo sapiens) (UniProt Q8NFQ8); assay: LULL1 binders on small-molecule microarray, primary screen, cell lysate, human LULL1 lysate, 635/667 nm fluorescence (AID 1092); conditions: hLULL1 lysate binding, 635 nm fluorescence, higher = more signal;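 further: probe is lysate of COS7 cells overexpressing human LULL1; score merges per-feature 667 nm fluorescence with signal-to-noise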
[16] = E. coli growth modulation, two-sided OD650, primary screen, E. coli filamentation project, strain DRC41, 24 h (AID 1093); conditions: OD650, 24 h, higher = more signal, called active from +8 up or from −8 down;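 further: MC1000 strain lacking acrAB efflux and sulA so SOS filamentation is blocked; test concentration not given here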
[17] = small-molecule microarray binders of probe aLefty2, primary screen, biochemical, biotinylated probe, 635/667 nm fluorescence (AID 1094); conditions: higher = more signal;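 further: score merges spot fluorescence near 667 nm with spot signal-to-noise ratio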
[18] = tested on: Noggin (protein binding on small-molecule microarray); assay: Noggin binders on small-molecule microarray, primary screen, biochemical, 635/667 nm fluorescence (AID 1095); conditions: 635 nm fluorescence, higher = more signal;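 further: score merges 667 nm feature fluorescence with signal to noise over triplicate slides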
[19] = target: Neurogenic locus notch homolog protein 3 (Homo sapiens) (UniProt Q9UM47); assay: NOTCH3 binders on small-molecule microarray, primary screen, biochemical, 635/667 nm fluorescence (AID 1096); conditions: NOTCH3 binding, 635 nm fluorescence, higher = more signal
[20] = small-molecule microarray binders of probe aEGFR, primary screen, biochemical, biotinylated probe, 635/667 nm fluorescence (AID 1097); conditions: higher = more signal;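 further: probe is a biotinylated anti-EGFR antibody binding compounds printed on slides; score combines fluorescence near 667 nm and signal to noise of each spot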

Pro-neuregulin-1, membrane-bound isoform (Homo sapiens), sequence (Q02297 whole entry, looked up, the tested form may be a part, canonical isoform): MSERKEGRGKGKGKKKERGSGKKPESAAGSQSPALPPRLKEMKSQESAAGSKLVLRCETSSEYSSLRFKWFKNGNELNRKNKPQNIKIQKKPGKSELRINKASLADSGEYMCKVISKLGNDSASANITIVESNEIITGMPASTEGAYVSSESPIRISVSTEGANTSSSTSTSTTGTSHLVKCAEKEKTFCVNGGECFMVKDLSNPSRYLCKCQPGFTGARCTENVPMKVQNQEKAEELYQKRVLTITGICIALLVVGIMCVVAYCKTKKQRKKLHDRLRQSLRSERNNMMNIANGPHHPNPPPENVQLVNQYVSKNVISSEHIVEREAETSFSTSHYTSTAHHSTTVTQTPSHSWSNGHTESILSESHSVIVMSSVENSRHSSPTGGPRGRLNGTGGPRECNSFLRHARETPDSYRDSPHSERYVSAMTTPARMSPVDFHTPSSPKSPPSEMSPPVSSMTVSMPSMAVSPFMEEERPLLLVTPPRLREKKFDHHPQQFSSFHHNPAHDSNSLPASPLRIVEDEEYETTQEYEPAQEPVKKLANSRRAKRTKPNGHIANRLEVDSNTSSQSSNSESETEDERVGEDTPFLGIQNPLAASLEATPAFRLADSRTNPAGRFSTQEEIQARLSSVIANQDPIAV
Torsin-1A-interacting protein 2 (Homo sapiens), sequence (Q8NFQ8 whole entry, looked up): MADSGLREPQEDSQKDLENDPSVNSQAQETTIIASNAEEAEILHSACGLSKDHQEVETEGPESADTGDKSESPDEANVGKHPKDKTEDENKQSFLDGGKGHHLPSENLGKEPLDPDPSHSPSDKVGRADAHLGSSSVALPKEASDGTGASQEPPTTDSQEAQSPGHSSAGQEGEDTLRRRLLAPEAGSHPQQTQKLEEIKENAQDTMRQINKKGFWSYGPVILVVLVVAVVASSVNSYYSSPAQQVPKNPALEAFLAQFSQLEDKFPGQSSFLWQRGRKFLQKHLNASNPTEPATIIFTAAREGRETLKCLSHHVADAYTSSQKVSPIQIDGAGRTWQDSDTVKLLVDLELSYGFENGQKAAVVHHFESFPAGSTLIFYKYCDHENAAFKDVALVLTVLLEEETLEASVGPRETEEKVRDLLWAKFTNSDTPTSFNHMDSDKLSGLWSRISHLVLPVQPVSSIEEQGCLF
Neurogenic locus notch homolog protein 3 (Homo sapiens), sequence (Q9UM47 whole entry, looked up): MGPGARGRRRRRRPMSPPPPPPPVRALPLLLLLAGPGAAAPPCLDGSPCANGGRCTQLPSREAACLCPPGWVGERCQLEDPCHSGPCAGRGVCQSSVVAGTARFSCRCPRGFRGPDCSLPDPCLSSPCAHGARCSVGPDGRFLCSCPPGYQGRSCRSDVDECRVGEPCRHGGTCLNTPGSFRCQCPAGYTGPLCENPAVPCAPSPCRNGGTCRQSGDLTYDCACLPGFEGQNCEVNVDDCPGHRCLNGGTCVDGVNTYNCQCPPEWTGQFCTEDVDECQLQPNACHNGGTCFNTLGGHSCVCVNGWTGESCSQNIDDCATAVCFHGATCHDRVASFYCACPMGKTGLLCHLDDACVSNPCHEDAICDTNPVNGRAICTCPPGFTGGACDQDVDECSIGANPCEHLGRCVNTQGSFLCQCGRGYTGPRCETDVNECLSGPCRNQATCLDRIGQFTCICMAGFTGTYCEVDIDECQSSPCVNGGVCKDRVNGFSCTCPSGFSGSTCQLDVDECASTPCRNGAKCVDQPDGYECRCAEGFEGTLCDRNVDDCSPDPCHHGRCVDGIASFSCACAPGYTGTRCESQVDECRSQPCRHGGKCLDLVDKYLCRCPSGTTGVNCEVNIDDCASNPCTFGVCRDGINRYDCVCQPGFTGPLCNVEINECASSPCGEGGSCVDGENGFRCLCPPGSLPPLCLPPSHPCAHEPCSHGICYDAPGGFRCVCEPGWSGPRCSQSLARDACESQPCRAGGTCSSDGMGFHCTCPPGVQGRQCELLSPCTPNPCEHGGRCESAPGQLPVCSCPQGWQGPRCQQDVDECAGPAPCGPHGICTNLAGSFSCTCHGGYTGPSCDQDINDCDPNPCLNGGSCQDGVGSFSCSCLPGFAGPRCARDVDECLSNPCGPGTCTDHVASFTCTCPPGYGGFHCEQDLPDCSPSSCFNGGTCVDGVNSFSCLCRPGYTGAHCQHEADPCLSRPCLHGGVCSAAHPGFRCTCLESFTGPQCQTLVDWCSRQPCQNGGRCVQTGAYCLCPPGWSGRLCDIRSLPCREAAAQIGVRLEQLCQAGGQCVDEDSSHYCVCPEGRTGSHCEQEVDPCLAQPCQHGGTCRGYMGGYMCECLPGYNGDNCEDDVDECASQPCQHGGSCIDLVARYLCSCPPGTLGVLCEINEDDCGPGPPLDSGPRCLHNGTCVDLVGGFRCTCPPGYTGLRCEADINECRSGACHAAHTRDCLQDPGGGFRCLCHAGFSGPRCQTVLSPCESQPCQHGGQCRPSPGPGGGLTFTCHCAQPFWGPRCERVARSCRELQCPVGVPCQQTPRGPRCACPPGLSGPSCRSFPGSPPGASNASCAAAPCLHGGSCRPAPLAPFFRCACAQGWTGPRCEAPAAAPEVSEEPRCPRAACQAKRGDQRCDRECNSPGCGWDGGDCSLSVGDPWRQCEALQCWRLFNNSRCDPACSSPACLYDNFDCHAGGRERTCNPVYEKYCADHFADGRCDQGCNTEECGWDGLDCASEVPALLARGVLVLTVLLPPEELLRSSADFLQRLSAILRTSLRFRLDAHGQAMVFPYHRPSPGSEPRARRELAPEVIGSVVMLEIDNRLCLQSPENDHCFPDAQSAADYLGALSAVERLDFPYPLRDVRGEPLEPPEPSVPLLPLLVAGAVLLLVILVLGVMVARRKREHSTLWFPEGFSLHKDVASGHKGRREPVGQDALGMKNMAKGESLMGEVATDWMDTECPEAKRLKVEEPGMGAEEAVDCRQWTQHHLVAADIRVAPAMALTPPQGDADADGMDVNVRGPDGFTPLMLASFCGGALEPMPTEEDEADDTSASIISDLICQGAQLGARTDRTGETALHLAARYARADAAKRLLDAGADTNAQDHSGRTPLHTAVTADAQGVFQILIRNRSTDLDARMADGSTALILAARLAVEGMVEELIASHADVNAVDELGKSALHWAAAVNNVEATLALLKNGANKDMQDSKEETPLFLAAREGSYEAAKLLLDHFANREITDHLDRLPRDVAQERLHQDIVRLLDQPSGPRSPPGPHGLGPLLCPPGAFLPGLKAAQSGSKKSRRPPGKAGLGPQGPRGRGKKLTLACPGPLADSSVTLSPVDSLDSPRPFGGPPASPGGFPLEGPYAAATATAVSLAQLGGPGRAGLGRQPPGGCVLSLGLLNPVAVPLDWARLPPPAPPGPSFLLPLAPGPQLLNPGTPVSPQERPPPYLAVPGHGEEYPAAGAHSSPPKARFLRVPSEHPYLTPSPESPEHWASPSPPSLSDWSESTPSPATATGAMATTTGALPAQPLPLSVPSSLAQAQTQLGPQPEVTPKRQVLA

Structure (SMILES): CCCC[C@@H](O)C1=C(COc2ccccc2)C[C@H]2C(=O)N(Cc3ccccc3)C(=O)[C@H]2[C@H]1CO
- composite z-score [1]: -0.123
- composite z-score [2]: 0.195
- composite z-score [3]: -0.147
- composite z-score [4]: 0.479
- composite z-score [5]: 0.339
- composite z-score [6]: 1.01
- composite z-score [7]: 0.426
- z-score [8]: -0.791 (inactive)
- composite z-score [9]: -0.0226
- composite z-score [10]: -0.449
- composite z-score [11]: 0.287
- z-score [12]: 0.298 (inactive)
- z-score [13]: -0.336 (inactive)
- z-score [14]: 0.361 (inactive)
- composite z-score [15]: 0.492
- z-score [16]: 0.672 (inactive)
- composite z-score [17]: -0.0907
- composite z-score [18]: 0.517
- composite z-score [19]: 0.323
- composite z-score [20]: -0.0828

Structure (SMILES): COCC(=C=CC[C@H](O)c1ccc(CO)o1)CCO
- composite z-score [1]: -0.254
- composite z-score [2]: -0.0406
- composite z-score [3]: 0.0154
- composite z-score [4]: 0.553
- composite z-score [5]: -0.234
- composite z-score [6]: 1.19
- composite z-score [7]: 1.23
- z-score [8]: 0.461 (inactive)
- composite z-score [9]: 0.51
- composite z-score [10]: 0.382
- composite z-score [11]: 1.09
- z-score [12]: 0.6 (inactive)
- z-score [13]: 0.0793 (inactive)
- z-score [14]: 0.244 (inactive)
- composite z-score [15]: 0.751
- z-score [16]: -0.349 (inactive)
- composite z-score [17]: -0.0501
- composite z-score [18]: 1.04
- composite z-score [19]: 1.12
- composite z-score [20]: -0.0976

Structure (SMILES): C=CCC(OC(C)=O)[C@@H]1[C@@H](N(Cc2cc3ccccc3o2)C(=O)Cc2ccc(F)cc2)c2cc(OCCCO)ccc2N1C(=O)Cc1ccc2ccccc2c1 (stereo not given in full)
- composite z-score [1]: -0.367
- composite z-score [2]: -0.804
- composite z-score [3]: -0.017
- composite z-score [4]: -0.469
- composite z-score [5]: -0.665
- composite z-score [6]: -0.436
- composite z-score [7]: 0.112
- z-score [8]: -1.47 (inactive)
- composite z-score [9]: 0.0652
- composite z-score [10]: -0.306
- composite z-score [11]: -0.241
- z-score [12]: -0.689 (inactive)
- z-score [13]: -0.761 (inactive)
- z-score [14]: -0.36 (inactive)
- composite z-score [15]: 0.426
- z-score [16]: -1.16 (inactive)
- composite z-score [17]: -0.0736
- composite z-score [18]: 0.129
- composite z-score [19]: -0.413
- composite z-score [20]: -0.185

Structure (SMILES): CC(C)NC(=O)[C@@]1(C)c2ccccc2C(=O)N(Cc2ccc(OC(F)(F)F)cc2)[C@H]1c1ccc(CO)cc1
- composite z-score [1]: 1.95
- composite z-score [2]: -1.63
- composite z-score [3]: -0.167
- composite z-score [4]: -0.546
- composite z-score [5]: -1.25
- composite z-score [6]: 0.628
- composite z-score [7]: 0.865
- z-score [8]: -3.14 (inactive)
- composite z-score [9]: -0.55
- composite z-score [10]: -0.28
- composite z-score [11]: 0.911
- z-score [12]: 0.738 (inactive)
- z-score [13]: -0.784 (inactive)
- z-score [14]: -1.38 (inactive)
- composite z-score [15]: 2.32
- z-score [16]: -1.55 (inactive)
- composite z-score [17]: -0.221
- composite z-score [18]: -0.748
- composite z-score [19]: -0.284
- composite z-score [20]: -0.349

Structure (SMILES): COC(=O)C(CC#Cc1ccc2c(c1)[C@]1(C(=O)N2)[C@H](c2ccc(O)cc2)N2[C@H](c3ccccc3)[C@H](c3ccccc3)OC(=O)[C@H]2[C@@H]1C(=O)NC[C@H](O)c1ccccc1)C(=O)OC
- composite z-score [1]: -0.14
- composite z-score [2]: 0.249
- composite z-score [3]: -0.0592
- composite z-score [4]: 1.06
- composite z-score [5]: 0.791
- composite z-score [6]: -0.0744
- composite z-score [7]: 1.4
- z-score [8]: 0.798 (inactive)
- composite z-score [9]: 0.257
- composite z-score [10]: 0.0749
- composite z-score [11]: 1.55
- z-score [12]: 0.31 (inactive)
- z-score [13]: 0.174 (inactive)
- z-score [14]: -0.131 (inactive)
- composite z-score [15]: 1.97
- z-score [16]: -0.968 (inactive)
- composite z-score [17]: 0.0634
- composite z-score [18]: 0.668
- composite z-score [19]: 1.09
- composite z-score [20]: 0.128

Structure (SMILES): COCCOC(=O)N1C(=O)[C@@]2(c3cc(C#CCCO)ccc31)[C@H](c1ccc(OCCO)cc1)N1[C@H](c3ccccc3)[C@H](c3ccccc3)OC(=O)[C@H]1[C@@H]2C(=O)Nc1nc2ccccc2s1
- composite z-score [1]: 0.878
- composite z-score [2]: 0.68
- composite z-score [3]: 0.0943
- composite z-score [4]: 0.575
- composite z-score [5]: 0.586
- composite z-score [6]: 0.222
- composite z-score [7]: 1.1
- z-score [8]: 2.92 (inactive)
- composite z-score [9]: 1.24
- composite z-score [10]: 0.547
- composite z-score [11]: 1.42
- z-score [12]: 1.61 (inactive)
- z-score [13]: 1.26 (inactive)
- z-score [14]: 2.48 (inactive)
- composite z-score [15]: 1.26
- z-score [16]: 0.235 (inactive)
- composite z-score [17]: 0.151
- composite z-score [18]: 1.13
- composite z-score [19]: 1.08
- composite z-score [20]: 0.197

Structure (SMILES): [N-]=[N+]=Nc1ccccc1[C@@H]1OC(c2ccc(OCCCO)cc2)=N[C@]1(Cc1ccccc1)C(=O)O
- composite z-score [1]: -0.0974
- composite z-score [2]: 0.396
- composite z-score [3]: -0.0178
- composite z-score [4]: 0.366
- composite z-score [5]: 0.828
- composite z-score [6]: 1.42
- composite z-score [7]: 1.22
- z-score [8]: 0.235 (inactive)
- composite z-score [9]: 1.39
- composite z-score [10]: -0.126
- composite z-score [11]: 1.56
- z-score [12]: 0.85 (inactive)
- z-score [13]: 0.594 (inactive)
- z-score [14]: 1.82 (inactive)
- composite z-score [15]: 2.43
- z-score [16]: 0.779 (inactive)
- composite z-score [17]: 0.106
- composite z-score [18]: 0.522
- composite z-score [19]: 1.05
- composite z-score [20]: -0.268

Structure (SMILES): CCOC(=O)C1=C[C@@H](c2ccccc2)N(S(=O)(=O)c2ccc(C)cc2)[C@H]1c1ccc(OC)cc1
- composite z-score [1]: 0.0896
- composite z-score [2]: 0.733
- composite z-score [3]: 0.479
- composite z-score [4]: 0.848
- composite z-score [5]: 1.61
- composite z-score [6]: 1.02
- composite z-score [7]: 1
- z-score [8]: -2.76 (inactive)
- composite z-score [9]: 1.14
- composite z-score [10]: 0.554
- composite z-score [11]: 1.24
- z-score [12]: -1.13 (inactive)
- z-score [13]: 1.29 (inactive)
- z-score [14]: 0.698 (inactive)
- composite z-score [15]: 2.71
- z-score [16]: -0.685 (inactive)
- composite z-score [17]: 0.338
- composite z-score [18]: 0.221
- composite z-score [19]: 1.14
- composite z-score [20]: 0.756

Structure (SMILES): CC(C)c1ccc(NN2C(C(O)c3ccc(F)cc3)C=CC3C(=O)N(c4ccccc4)C(=O)C32)cc1 (stereo not given)
- composite z-score [1]: -0.26
- composite z-score [2]: 0.25
- composite z-score [3]: 0.187
- composite z-score [4]: 1
- composite z-score [5]: 1.55
- composite z-score [6]: 1.28
- composite z-score [7]: 1.04
- z-score [8]: -0.38 (inactive)
- composite z-score [9]: 1.25
- composite z-score [10]: -0.118
- composite z-score [11]: 1.47
- z-score [12]: 1.22 (inactive)
- z-score [13]: 0.842 (inactive)
- z-score [14]: 0.159 (inactive)
- composite z-score [15]: 3.57
- z-score [16]: -1.01 (inactive)
- composite z-score [17]: -0.0865
- composite z-score [18]: -0.101
- composite z-score [19]: 1.03
- composite z-score [20]: 0.0182

Structure (SMILES): CCCC=C(CCC)[C@@H](NC(=O)c1cccs1)c1ccc(C(=O)OC)cc1
- composite z-score [1]: 2.23
- composite z-score [2]: 0.392
- composite z-score [3]: 0.905
- composite z-score [4]: 1.1
- composite z-score [5]: 0.592
- composite z-score [6]: 0.028
- composite z-score [7]: 0.648
- z-score [8]: 0.874 (inactive)
- composite z-score [9]: 2.61
- composite z-score [10]: 1.39
- composite z-score [11]: -1.88
- z-score [12]: -0.0214 (inactive)
- z-score [13]: 0.598 (inactive)
- z-score [14]: -0.0964 (inactive)
- composite z-score [15]: 0.905
- z-score [16]: -0.0658 (inactive)
- composite z-score [17]: 1.18
- composite z-score [18]: 0.542
- composite z-score [19]: 0.587
- composite z-score [20]: 0.925
